Experiments:
Conditions in all cases: concentration: 1 μM, replicates: in singlicate; n = 1
[1] = tested on: GRK7
[2] = tested on: GSK3A
[3] = tested on: GSK3B
[4] = tested on: T1, HASPIN
T1 construct: gene GSG2

[5] = tested on: HCK
[6] = tested on: HIPK1
[7] = tested on: HIPK2
[8] = tested on: HIPK3
[9] = tested on: HIPK4
[10] = tested on: HPK1
[11] = tested on: HUNK
[12] = tested on: ICK
[13] = tested on: IGF1R
[14] = tested on: T2, IKK-alpha
T2 construct: gene CHUK

[15] = tested on: T3, IKK-beta
T3 construct: gene IKBKB

[16] = tested on: T4, IKK-epsilon
T4 construct: gene IKBKE

[17] = tested on: INSRR
[18] = tested on: INSR
[19] = tested on: IRAK1
[20] = tested on: IRAK3
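Note: KINOMEscan kinase panel screen.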

Structure (SMILES) | %Inh [1] | %Inh [2] | %Inh [3] | %Inh [4] | %Inh [5] | %Inh [6] | %Inh [7] | %Inh [8] | %Inh [9] | %Inh [10] | %Inh [11] | %Inh [12] | %Inh [13] | %Inh [14] | %Inh [15] | %Inh [16] | %Inh [17] | %Inh [18] | %Inh [19] | %Inh [20]
COc1cc2ncn(-c3cc(OCC4CCCO4)c(C(N)=O)s3)c2cc1OC (centres unmarked) [GSK204607] | 0% | 20% | 0% | 26% | 0% | 7% | 0% | 17% | 52% | 15% | 0% | 0% | 6% | 0% | 0% | 24% | 0% | 0% | 0% | 0%
COc1cccc(-c2cc(-c3c[nH]nc3-c3ccccn3)ccn2)c1 [GW680338] | 0% | 3% | 8% | 23% | 0% | 11% | 10% | 22% | 21% | 25% | 71% | 0% | 6% | 2% | 0% | 0% | 0% | 0% | 13% | 0%
Cc1csc(-c2nc(Nc3ccncc3)c3ccccc3n2)n1 [GW869640] | 17% | 0% | 46% | 87% | 23% | 7% | 23% | 36% | 7% | 3% | 0% | 33% | 14% | 48% | 41% | 0% | 11% | 2% | 12% | 0%
Cc1ccc(-c2cc(-c3c[nH]nc3-c3ccccn3)ccn2)cc1 [GW684088] | 0% | 22% | 2% | 35% | 0% | 7% | 0% | 1% | 0% | 24% | 1% | 0% | 36% | 0% | 0% | 9% | 0% | 0% | 0% | 7%
Cc1cccc(-c2nc(C)cc(Nc3ccncc3)n2)n1 [GSK257997] | 0% | 27% | 17% | 31% | 0% | 0% | 0% | 7% | 0% | 34% | 7% | 0% | 5% | 0% | 13% | 12% | 0% | 3% | 0% | 0%
Cl.NC(=O)c1cccc(Nc2nccc(Nc3ccc(Oc4cccc(Cl)c4)c(Cl)c3)n2)c1 [GW659008] | 0% | 0% | 0% | 0% | 72% | 0% | 0% | 0% | 0% | 37% | 0% | 85% | 14% | 3% | 5% | 0% | 12% | 6% | 0% | 50%
COc1cc2ncnc(Nc3ccc4nc(-c5ccccc5)[nH]c4c3)c2cc1OC.Cl [GW282450] | 0% | 0% | 22% | 0% | 0% | 6% | 0% | 32% | 35% | 1% | 0% | 4% | 6% | 0% | 0% | 0% | 0% | 94.3% | 25% | 0%
